Compounds with a hit are over-represented: about 0.51% of the library has one in this group of screens.
PINK1 expr mod: A Quantitative High throughput Screen to Identify Chemical Modulators of PINK1 Expression. PINK1 immunofluorescence, high-content cytometry, 24 h. Potency, µM (top dose mostly 76.6 µM), actives largely listed as activators. hit rate 0.2% among 410,000; active = well fitted activation curve with a large enough effect; inconclusive = small, poorly fitted or top-dose-only effect; cell line not stated here; note: nearly all actives have a fitted effect of over 65% in size
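Cells are seeded, rested 12 hours, then given compound at five concentrations or DMSO for 24 hours. After fixation, blocking and antibody staining, PINK1 amount and mitochondrial localization are scored; CCCP serves as control.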
Vif-APOBEC3F blk: qHTS for Inhibitors of Vif-A3F Interactions: qHTS; HeLa A3F-eYFP + Vif (tagged APOBEC3F with the HIV-1 protein that degrades it), YFP fluorescence increase; Potency, µM (highest dose often 46.1 µM); hit rate 0.2% among 390,000; AID 602313, 2012; note: nearly all actives have a fitted effect of over 65% in size
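HeLa cells stably expressing A3F-eYFP plus Vif, plated and incubated overnight at 37 deg C, then exposed to compounds overnight at 37 deg C. Blocked degradation read as raised yellow fluorescence (Ex 488/Em 500-530).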
Vif-A3G inh: qHTS for Inhibitors of Vif-A3G Interactions: qHTS; Potency, µM (series often up to 46.1 µM), usual class: inhibitors; hit rate 0.076% among 410,000; DNA dC->dU-editing enzyme APOBEC-3G (Homo sapiens), Q9HC16; HeLa A3G-eYFP + Vif (tagged APOBEC3G with the HIV-1 protein that degrades it), YFP fluorescence, overnight; AID 602310, 2012; note: nearly all actives have a fitted effect of over 60% in size
Target sequence (Q9HC16 whole entry, looked up): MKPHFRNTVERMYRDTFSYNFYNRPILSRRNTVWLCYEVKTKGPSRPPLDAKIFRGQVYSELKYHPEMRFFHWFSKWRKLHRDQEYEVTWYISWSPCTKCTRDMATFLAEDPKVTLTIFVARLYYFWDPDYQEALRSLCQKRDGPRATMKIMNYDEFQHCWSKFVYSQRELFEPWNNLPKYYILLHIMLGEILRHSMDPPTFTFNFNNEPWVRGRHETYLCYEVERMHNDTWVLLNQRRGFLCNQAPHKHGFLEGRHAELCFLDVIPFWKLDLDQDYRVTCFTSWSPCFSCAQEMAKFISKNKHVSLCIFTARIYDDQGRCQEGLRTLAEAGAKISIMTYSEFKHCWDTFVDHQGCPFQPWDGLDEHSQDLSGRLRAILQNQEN
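Read-out is eYFP fluorescence (Ex 488/Em 500-530) from Vif-expressing HeLa A3G-eYFP cells; more signal means A3G escaped Vif-mediated degradation. Cells plated overnight, compound pinned in, incubated overnight at 37 deg C.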
Epigenetic reg: Quantitative High-Throughput Screen for Regulators of Epigenetic Control. AID 1865, 2009. hit rate 0.2% among 280,000. murine LDR cells, GFP reporter derepression, 30 h. Potency, µM (top dose mostly 53.9 µM), actives largely listed as activators; note: nearly all actives have a fitted effect of over 60% in size
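Derepression of a silenced CMV-GFP reporter in murine LDR cells is scored by enumerating GFP-positive cells with a laser-scanning microplate cytometer after 30 hours of treatment at 37 C.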
Hits are given with their value; - = inactive; ? = inconclusive; . = no result given. Unless noted, calls come from the whole dose curve; as a rule, active = well fitted curve in the direction sought with a large enough effect; inconclusive = small, poorly fitted or top-dose-only effect, or another doubt; inactive = no such curve, though single readings can be large; an effect the other way counts as inactive or inconclusive.

SMILES | PINK1 expr mod | Vif-APOBEC3F blk | Vif-A3G inh | Epigenetic reg
O=C(Cc1c(F)cccc1Cl)Nc1ccccn1 | - | - | - | .
Cc1ccc(NC(=O)/C=C/c2ccc([N+](=O)[O-])s2)c(C)c1 | ? | 10µM | ? | -
COc1ccc(OC)c(/C=C/c2nc3ccccc3nc2C)c1 | . | . | - | .
COc1ccc(OCC(=O)Nc2sc3c(c2C(=O)NCC2CCCO2)CCC3)cc1 (stereo not drawn) | 11.2µM | - | - | -
N#C/C(N=Nc1ccccc1O)=N\Nc1ccccc1O | ? | 11µM | ? | .
COc1cc(OC)cc(OC2(C)CCN(Cc3ccc(OC(C)C)cc3)C2)c1 (stereo not drawn) | 45µM | . | - | .
C=CCN1C(=O)/C(=C/c2ccc(N(C)C)cc2)S/C1=N\c1nnc(CC)s1 | . | . | . | 13µM
CCNC(=S)N/N=C(\C)c1ccc(N2CCOCC2)cc1 | - | 22µM | - | -
CCCN1C(=O)/C(=C/c2ccc(N3CCOCC3)cc2)NC1=S | - | ? | ? | -
CN(C)c1ccc(/C=N/NC(=O)c2ccccc2)cc1 | - | - | ? | -
C(=Cc1c[nH]c2ccccc12)c1ccc2ccccc2n1 | ? | 25.1µM | ? | .
CCNC(=O)C1(C)CCN(Cc2ccc(C#N)cc2)C1 (stereo not drawn) | - | . | - | .
c1ccc(N=NC2=NN(c3ccccc3)CS2)cc1 | - | 4µM | - | .
COc1ccc(-n2c(C)cc(=O)[nH]c2=O)cc1 | - | - | - | .
CN1/C(=C/c2cccc[n+]2C)Sc2ccccc21 | 17.8µM | ? | ? | .
N#Cc1ccsc1NC(=O)c1ccc(Cl)c([N+](=O)[O-])c1 | 31.6µM | - | - | -
CCOc1ccc(NC(=O)/C(C#N)=C\c2ccc(N3CCCC3)c(C)c2)cc1 | ? | 11.2µM | ? | .
N=c1c(C(=O)NCc2ccco2)cc2c(=O)n3ccccc3nc2n1Cc1ccc(Cl)cc1 | - | - | - | 7.1µM
Cc1cc(N(C)C)cc(C)c1/C=C/c1cc[n+](C)c2ccccc12 | . | . | - | .
CCS(=O)(=O)c1nn2c(N)c(/C=C3/C=CC(=O)C(OC)=C3)c(=O)nc2s1 | - | 20µM | - | -
CCCCn1c(N)c(N(Cc2ccccc2OC)C(=O)COc2ccccc2OC)c(=O)[nH]c1=O | - | ? | - | .
Cc1c(CN(C)C(=O)C2CCC(=O)N(Cc3ccccc3F)C2)[nH]c2ccccc12 (stereo not drawn) | - | - | - | .
COc1ccc(CCC(=O)NNC(=O)Nc2ccccc2Cl)cc1 | - | - | - | .
Cc1ccc2c(c1)N(C)/C(=C/c1cccc[n+]1C)S2 | ? | 11.2µM | ? | .
Oc1ccccc1N=N/C(=N/Nc1ccccc1O)c1ccccc1 | - | - | - | .
SMILES | PINK1 expr mod | Vif-APOBEC3F blk | Vif-A3G inh | Epigenetic reg
O=S(=O)(Nc1nc2n(n1)C(c1ccccc1)C=C(c1ccc(Cl)cc1)N2)c1ccccc1 (stereo not drawn) | - | 22.4µM | ? | -
COc1ccc(/C(C)=N/Nc2nc(C)cc(-c3ccccc3)n2)cc1 | - | - | - | .
CC(C)/C=C1\CC/C(=C\c2ccc(N(C)C)cc2)C1=O | - | ? | - | -
C[n+]1ccc(/C=C/c2ccc(C=S)cc2)c2ccccc21 | 45µM | . | ? | .
COc1ccc2nc(N3C(=O)/C(=C/c4ccc(Cl)cc4)NC3=S)sc2c1 | 22.4µM | ? | - | ?
CCOC(=O)/C=c1\s/c(=C\c2ccc(C#N)cc2)c(=O)n1CC(=O)NCc1ccco1 | - | - | - | -
Cn1nnnc1SCCNC(=O)C1CCC(=O)N(CCc2cccc(F)c2)C1 (stereo not drawn) | - | - | - | .
COc1ccc(NC(=O)Cn2c(=O)n(-c3ccccc3)c(=O)c3ccc(C(=O)NCc4ccc5c(c4)OCO5)cc32)cc1 | - | - | - | -
CC(c1ccc2ccccc2c1)c1ccccc1C(=O)O (stereo not drawn) | - | - | - | .
FC(F)(F)c1ccccc1NC(=S)NN=C1CCCCCC1 | - | 6.3µM | ? | -
COCC(=O)N1CCC2(CCCN(c3ncccn3)C2)CC1 | - | . | . | .
O=C(CCC(=O)Nc1ccc(F)cc1)N/N=C/c1ccc(O)cc1O | - | - | - | -
CCN(CC)c1ccc(/C=C/C(=O)C2C(=O)C=C(C)OC2=O)cc1 (stereo not drawn) | ? | - | - | 11µM
CCN(CC)S(=O)(=O)c1cc(C(=O)Nc2cc(S(=O)(=O)N3CCOCC3)ccc2N2CCN(C)CC2)ccc1C | - | - | - | .
O=C(NCc1ccco1)c1c2c(nc3ccccc13)CCC2 | - | - | - | -
O=C(CN1C(=O)c2ccccc2S1(=O)=O)N1CCN(c2ccc(F)cc2)CC1 | - | - | - | -
CCc1ccc(C(=O)c2cn(CC(=O)Nc3cc(OC)ccc3OC)c3ccc(Cl)cc3c2=O)cc1 | - | - | - | -
CCC(C)Sc1cccc(-c2nc3cc(C)ccn3c2NC2CCCCC2)c1 (stereo not drawn) | 14µM | 22µM | - | .
COc1cccc(C(=O)N2CCCC(c3nc(SCCN4CCOCC4)ncc3C)C2)c1 (stereo not drawn) | - | . | . | .
CCOc1ccc(CN2CCNC(=O)C2CC(=O)N(C)Cc2nonc2C)cc1 (stereo not drawn) | - | - | - | .
Nc1ccc(/C=C/c2nccc3ccccc23)cc1 | - | . | ? | .
CCN(CC)c1ccc(/C=C/c2sc3ccccc3[n+]2CCCCI)cc1 | 31.6µM | . | - | .
CCc1ccc(C(=O)c2cn(CC(=O)Nc3ccc(OC)c(Cl)c3)c3nc(C)ccc3c2=O)cc1 | - | - | - | 15.8µM
CCN(CC)c1ccc(C=C2C(=O)OC(c3ccccc3)OC2=O)cc1 (stereo not drawn) | - | - | - | -
O=[N+]([O-])c1cc(C(F)(F)F)ccc1NCCc1c[nH]c2ccc(O)cc12 | 11.2µM | - | - | -
SMILES | PINK1 expr mod | Vif-APOBEC3F blk | Vif-A3G inh | Epigenetic reg
CCOC(=O)/C=c1/s/c(=C/c2ccc3cc(OC)ccc3c2)c(=O)n1CC(=O)NCC1CCCO1 (stereo not drawn) | - | 7.08µM | - | .
Cc1n[nH]c(=S)n1/N=C/c1ccc(OCc2ccc(Cl)cc2Cl)cc1 | - | - | - | -
COc1ccc(-n2c3c(c(=O)[nH]c2=O)C(C(F)(F)F)(C(F)(F)F)N=C(CC(C)C)N3)cc1 | - | - | - | -
OCCCn1c(C2CCCN2c2nc(-c3ccc(Cl)cc3)cs2)nc2cc(Cl)c(Cl)cc21 (stereo not drawn) | - | 22.4µM | - | .
COc1cc(OC)c(OC)cc1/C=C1\CC(C)C/C(=C\c2cc(OC)c(OC)cc2OC)C1=O (stereo not drawn) | - | 22µM | ? | .
Cc1ccccc1OCCNC(=O)/C=C/c1ccccc1 | - | - | - | -
Cc1cc([N+](=O)[O-])ccc1NC(=O)/C=C/c1cccs1 | - | - | - | -
CCOC1=C/C(=C/c2c(N)n3nc(-c4ccccc4)sc3nc2=O)C=CC1=O | - | 8.91µM | - | -
N#CC(C#N)=C1SC(=Nc2ccccc2)C(=Nc2ccccc2)N1c1ccccc1 | 31.6µM | - | - | .
COc1cccc(-c2ccc3c(N)c(C(=O)c4ccc(Br)cc4)sc3n2)c1 | - | 7.94µM | ? | ?
CCN(CC)CCCNc1ccc2ncn3c4ccc(O)cc4c(=O)c1c23 | - | 22.4µM | ? | .
N#Cc1ccsc1NC(=O)c1cccc([N+](=O)[O-])c1 | - | - | - | -
COc1ccc(OC)c(/C=C/c2nc3ccccc3[nH]c2=O)c1 | - | 22µM | ? | .

Source: PubChem BioAssay
